In experiment [1] the target is Luciferin 4-monooxygenase (Photinus pyralis) (UniProt P08659). Briefly: qHTS assay to identify small molecule inhibitors of firefly luciferase (AID 1224835). Also: nearly all actives have a fitted effect of over 25% in size. In a few lines: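 Quantitative HTS format; KM concentrations of both substrates. Purified P. pyralis FLuc activity quantified from luminescence images.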
Background: qHTS replaces the single test concentration by a dilution series.

A short description of experiment [2]: qHTS assay to identify small molecule agonists of the constitutive androstane receptor (CAR) signaling pathway - cell viability counter screen (AID 1224836). Also: nearly all actives have a fitted effect of over 45% in size. In short, it runs like this: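 Compound titrations (15 concentrations) went onto HepG2-CYP2B6-hCAR cells 4 h after seeding, alongside PK11195 at a final 0.75 uM; a 23 h, 37 C/5% CO2 incubation preceded CellTiter-Fluor viability measurement.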

The nature of experiment [3]: qHTS assay to identify small molecule antagonists of the constitutive androstane receptor (CAR) signaling pathway - cell viability counter screen (AID 1224837). Also: nearly all actives have a fitted effect of over 45% in size. In short, it runs like this:
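Counter screen run in HepG2-CYP2B6-hCAR cells: 4 hr settle, compound titration (15 concentrations) with 50 nM CITCO, 23 hr at 37 C/5% CO2, CellTiter-Fluor fluorescence.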

The target in experiment [4] is Nuclear receptor subfamily 1 group I member 3 (Homo sapiens) (UniProt Q14994). Kind of experiment: qHTS assay to identify small molecule antagonists of the constitutive androstane receptor (CAR) signaling pathway (AID 1224838).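 Also: HepG2 cells stably expressing hCAR with CYP2B6 luciferase reporter stimulated by CITCO; nearly all actives have a fitted effect of over 40% in size.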 In a few lines: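 Cell line: HepG2 double-stable for hCAR and CYP2B6-2.2kb reporter. Agonist: CITCO, 50 nM final. Compounds: 15 concentrations, 24 h, 37 C. Detection: ONE-Glo luminescence.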

The target is the same in experiment [5]. Kind of experiment: qHTS assay to identify small molecule agonists of the constitutive androstane receptor (CAR) signaling pathway (AID 1224839).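 Also: HepG2 cells stably carrying human CAR and a CYP2B6 luciferase reporter; nearly all actives have a fitted effect of over 15% in size.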 In a few lines: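 In this screen, CAR-driven CYP2B6 promoter activity is measured by luminescence in HepG2-CYP2B6-hCAR cells after 24 h with test compounds and 0.75 uM PK11195 (final concentration).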
A short description of experiment [6]: qHTS assay to identify small molecule antagonists of the estrogen related receptor signaling pathway with the pleiotropic PPARgamma coactivator (PGC) from Tox21 10K library - cell viability counter screen (AID 1224840; active = well fitted cell-killing curve with a large enough effect in the repeat runs, not every such curve was filed as active; also: nearly all actives have a fitted effect of over 40% in size). In a few lines: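 Following seeding of 2,000 PGC/ERR cells/well and 6 hours' incubation, test compounds were delivered in DMSO. The plates then sat 17.5 hours at 37 C before a fluorogenic live-cell protease reagent (CellTiter-Fluor) was read after 30 min.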

A short description of experiment [7]: qHTS assay to identify small molecule antagonists of the estrogen related receptor signaling pathway with the pleiotropic PPARgamma coactivator (PGC) from Tox21 10K library (AID 1224841; call rule not given here; also: actives are mostly falling curves and most rising ones were filed inactive; nearly all actives have a fitted effect of over 50% in size). In a few lines: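 qHTS antagonist format: PGC/ERR cells, 2k/well, compound in DMSO by pin transfer after 6 h attachment, 18 h treatment at 37 C, One-Glo luminescence read at 30 min.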

The nature of experiment [8]: qHTS assay to identify small molecule agonists of the estrogen related receptor signaling pathway with the pleiotropic PPARgamma coactivator (PGC) from Tox21 10K library (AID 1224842). Also: nearly all actives have a fitted effect of over 15% in size. In a few lines:
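PGC/ERR reporter cells (NTP line) were seeded 2,000 per well, rested 6 h at 37 C/5% CO2, then pin-dosed with compounds in DMSO for 18 h at 37 C; luciferase read by One-Glo luminescence after 30 min at room temperature.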

Experiment [9] in a line: qHTS assay to identify small molecule agonists of the hypoxia (HIF-1) signaling pathway - cell viability counter screen (AID 1224844; calls by dose curve; also: nearly all actives have a fitted effect of over 50% in size; also: potency is read from the fitted curve at half-maximal effect). In a few lines:
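Cells (HRE-bla ME-180, 2,000 per well) sat 5 hrs at 37C, got compound for 17 hrs, were read for CCF4-AM FRET, and were finally lysed with CellTiter-Glo for a 30 min room-temperature luminescence read.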

Experiment [10] can be described thus: qHTS assay to identify small molecule agonists of H2AX (AID 1224845; active = well fitted activation curve with a large enough effect in the signal ratio in the repeat runs, not every such curve was filed as active; the % refers to the signal ratio). In short, it runs like this:
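Wild-type CHO-K1 cells plated overnight, then exposed 3 hr at 37C to compounds at 15 concentrations (0.76% DMSO). Lysed, then HTRF anti-pH2AX(S139)-cryptate/anti-H2AX-d2 detection after 24 hr at room temperature; emissions 665 and 620 nm.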

Experiment [11] can be described thus: qHTS assay to identify small molecule agonists of the hypoxia (HIF-1) signaling pathway (AID 1224846; active = well fitted activation curve with a large enough effect in the signal ratio in the repeat runs, not every such curve was filed as active; the % refers to the signal ratio). In short, it runs like this:
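A low-serum medium (0.5% dialyzed FBS) holding 2,000 HRE-bla ME-180 cells per well is preincubated for 5 hrs, dosed with compounds by pintool, and kept a further 17 hrs at 37C, 5% CO2 before CCF4-AM FRET detection of beta-lactamase.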

A short description of experiment [12]: qHTS assay to identify small molecule agonists of H2AX - cell viability counter screen (AID 1224847; calls by dose curve; also: top concentration of the series differs between compounds; nearly all actives have a fitted effect of over 30% in size). In a few lines:
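Read-out: CellTiter-Glo luminescence, 30 min RT. Cells: wild-type CHO-K1, 1000/well, 10% FBS, plated overnight at 37C. Treatment: 15 concentrations, 3 hr, 37C, 0.76% DMSO.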

Experiment [13] in a line: qHTS assay to identify small molecule antagonists of the estrogen related receptor (ERR) signaling pathway from Tox21 library (AID 1224848). Also: nearly all actives have a fitted effect of over 50% in size. In a few lines:
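Cells: ERR line, 2,000/well; 6 h preincubation 37 C/5% CO2. Cpd in DMSO via pin tool; 18 h, 37 C. ONE-Glo, 30 min RT, luminescence.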

Experiment [14] is described as follows: qHTS assay to identify small molecule agonists of the estrogen related receptor (ERR) signaling pathway from Tox21 library (AID 1224849; calls by dose curve; also: nearly all actives have a fitted effect of over 15% in size). The note with it: ERR reporter cell line, ONE-Glo luciferase, 18 h; at 92.4 µM (top of the series) unless noted. In a few lines:
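Screening used an NTP-provided ERR luciferase cell line. Compounds in DMSO were added 6 h after seeding and left 18 h at 37 C before a 30 min ONE-Glo step and luminescence reading.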

A short description of experiment [15]: qHTS RealTime-Glo MT Cell Viability Assay in HepG2 cells - 24 hour (AID 1224867). Also: nearly all actives have a fitted effect of over 50% in size. In a few lines: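 HepG2 cells (600/well) were dispensed with RealTime-Glo reagents, incubated 5 h at 37 °C, then treated with compounds in DMSO for up to 40 h. Nonlytic NanoLuc luminescence reflecting viable cells was read at each stated time point.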
Experiment [16] in a line: A CellTox Green Cytotoxicity Assay to monitor cytotoxicity in HEK293 cells - 0 hour (AID 1224869). Also: nearly all actives have a fitted effect of over 50% in size. In short, it runs like this:
(§1)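 Fluorescence intensity, read at 0, 8, 16, 24, 32 and 40 h of compound treatment, reflected dye binding to DNA of dead HEK293 cells; compounds (23 nL, DMSO) were added 5 h after plating cells with reagent.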

Experiment [17] in a line: qHTS RealTime-Glo MT Cell Viability Assay in HepG2 cells - 40 hour (AID 1224870). Also: nearly all actives have a fitted effect of over 50% in size. In short, it runs like this: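 HepG2 cells mixed with RealTime-Glo MT reagents (NanoLuc plus cell-permeant prosubstrate) were seeded at 600 cells/well, incubated 5 h at 37 C/5% CO2, then pinned with compounds in DMSO; nonlytic luminescence tracked viability during 40 h treatment.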
Experiment [18] in a line: A CellTox Green Cytotoxicity Assay to monitor cytotoxicity in HEK293 cells - 40 hour (AID 1224871). Also: nearly all actives have a fitted effect of over 45% in size. In a few lines: as §1
The nature of experiment [19]: qHTS RealTime-Glo MT Cell Viability Assay in HEK293 cells - 32 hour (AID 1224868). In a few lines:
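HEK293 cells seeded with NanoLuc/prosubstrate reagent, rested 5 h at 37 C, then dosed and kept at 37 C up to 40 h. Nonlytic real-time luminescence from viable cells read at 0, 8, 16, 24, 32 and 40 h.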

Experiment [20] addresses Thyrotropin receptor (Homo sapiens) (UniProt P16473). Kind of experiment: qHTS assay to identify small molecule agonists of the thyroid stimulating hormone receptor (TSHR) signaling pathway (AID 1224843; calls by dose curve; also: nearly all actives have a fitted effect of over 45% in size). In a few lines: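 TSHR-expressing HEK293 cells (800 per well) were exposed to compounds for 30 min at room temperature. cAMP was then detected by HTRF competition with cAMP-d2 and anti-cAMP cryptate, read after 1 h at room temperature. Fifteen concentrations, triplicate.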

A number with no mark means an inactive call. Results filed as inconclusive are left out. The source made the active and inactive calls. Unless noted, calls follow the shape of the dose curve; as a rule, active = well fitted curve in the direction sought with a large enough effect in the repeat runs; inconclusive = weak or mixed curves; inactive = no such curve, though single readings can be large; an effect the other way counts as inactive or inconclusive.
% is scaled to controls: 0 for no effect and ±100 for the full control effect.

Chain of Nuclear receptor subfamily 1 group I member 3 (Homo sapiens) (Q14994 whole entry, looked up): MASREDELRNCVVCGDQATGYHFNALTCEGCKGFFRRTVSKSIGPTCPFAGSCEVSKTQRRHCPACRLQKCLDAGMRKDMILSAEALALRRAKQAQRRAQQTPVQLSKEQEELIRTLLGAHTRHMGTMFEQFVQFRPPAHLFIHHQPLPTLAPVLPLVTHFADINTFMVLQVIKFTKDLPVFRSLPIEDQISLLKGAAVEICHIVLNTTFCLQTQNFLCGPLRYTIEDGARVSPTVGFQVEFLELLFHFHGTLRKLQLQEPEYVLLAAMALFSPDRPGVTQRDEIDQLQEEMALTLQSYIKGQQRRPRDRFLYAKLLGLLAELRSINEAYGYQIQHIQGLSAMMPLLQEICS
Chain of Luciferin 4-monooxygenase (Photinus pyralis) (P08659 whole entry, looked up): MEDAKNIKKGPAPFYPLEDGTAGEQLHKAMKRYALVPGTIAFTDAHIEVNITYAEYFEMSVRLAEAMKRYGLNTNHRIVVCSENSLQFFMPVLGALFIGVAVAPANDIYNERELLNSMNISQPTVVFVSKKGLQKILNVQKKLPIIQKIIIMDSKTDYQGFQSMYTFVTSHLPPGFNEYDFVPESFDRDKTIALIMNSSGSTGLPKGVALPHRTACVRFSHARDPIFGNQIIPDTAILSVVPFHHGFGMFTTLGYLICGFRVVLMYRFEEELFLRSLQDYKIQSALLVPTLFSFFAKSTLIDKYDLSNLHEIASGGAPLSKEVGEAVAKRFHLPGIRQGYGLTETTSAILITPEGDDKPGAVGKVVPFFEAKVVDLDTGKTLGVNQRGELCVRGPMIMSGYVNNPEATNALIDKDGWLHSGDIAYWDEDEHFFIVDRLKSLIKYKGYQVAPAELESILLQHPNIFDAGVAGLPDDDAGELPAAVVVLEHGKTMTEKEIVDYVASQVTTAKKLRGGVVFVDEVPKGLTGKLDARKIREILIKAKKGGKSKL
Chain of Thyrotropin receptor (Homo sapiens) (P16473 whole entry, looked up): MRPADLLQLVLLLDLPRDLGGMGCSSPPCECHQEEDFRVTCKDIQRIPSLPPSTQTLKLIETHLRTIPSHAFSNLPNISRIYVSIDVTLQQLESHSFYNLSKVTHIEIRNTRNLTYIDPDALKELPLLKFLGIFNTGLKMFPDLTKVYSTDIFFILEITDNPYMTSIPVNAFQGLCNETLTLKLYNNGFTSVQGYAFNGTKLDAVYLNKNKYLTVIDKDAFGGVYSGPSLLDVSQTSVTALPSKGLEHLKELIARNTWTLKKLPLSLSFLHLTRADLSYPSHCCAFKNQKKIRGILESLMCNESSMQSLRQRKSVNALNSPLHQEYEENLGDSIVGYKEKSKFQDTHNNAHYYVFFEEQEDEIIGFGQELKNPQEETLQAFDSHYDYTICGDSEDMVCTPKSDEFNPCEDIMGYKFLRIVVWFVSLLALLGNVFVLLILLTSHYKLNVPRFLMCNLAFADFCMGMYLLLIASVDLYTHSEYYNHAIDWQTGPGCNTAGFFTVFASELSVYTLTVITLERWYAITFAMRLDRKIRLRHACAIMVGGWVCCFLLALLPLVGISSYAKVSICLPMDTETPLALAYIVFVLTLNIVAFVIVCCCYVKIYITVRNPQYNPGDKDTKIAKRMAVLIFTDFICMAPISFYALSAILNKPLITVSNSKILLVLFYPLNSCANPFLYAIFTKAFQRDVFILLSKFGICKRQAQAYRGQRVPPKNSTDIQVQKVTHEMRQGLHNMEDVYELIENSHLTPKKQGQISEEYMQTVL

With `CCCCOC(=O)[C@@H](C)Oc1ccc(Oc2ccc(C#N)cc2F)cc1`, the Potency result in [1], in experiment [2], in experiment [3], in [4], in experiment [5] and in [6] was “inactive” each time. For the same molecule, the Potency result in experiment [7], in [9], in [10], in experiment [12], in experiment [13] and in [15] was “inactive” in each case. Besides, the Potency result in experiment [16], in experiment [17] and in experiment [18] was “inactive” in each case. The molecule was called inactive in experiment [8] and in experiment [11]. In addition, in experiment [14], the activity change, positive = activation is -5.11%.

Take `CCC(Cl)[N+](=O)[O-]` (stereo unspecified): the Potency result in experiment [1], in [2], in experiment [3], in experiment [4], in [5] and in experiment [6] was “inactive” each time. The Potency result in experiment [7], in experiment [9], in experiment [10], in experiment [12], in experiment [13] and in experiment [15] was “inactive” each time. For the same molecule, the Potency entry in experiment [19], in [16], in [17] and in experiment [18] was “inactive” in each case. The molecule was classed as inactive in [8] and in experiment [11]. Further, the activity change, positive = activation in [14] was -7.71%.

In the case of `CC1=C(C(=O)O)N2C(=O)[C@@H](N)[C@H]2SC1`, the activity change, negative = inhibition in [1] is -0.398% [at 23.6 µM]. Further, the viability change, negative = cytotoxic was 4.01% [at 19 µM] in [2] and -5.15% [at 19 µM] in experiment [6]. Besides, the activity change, negative = cytotoxicity is 0.992% [at 19 µM] in experiment [3], 0.296% [at 15.8 µM] in [9], -3.1% [at 31.6 µM] in experiment [12] and 0.806% [at 15.8 µM] in [15]. The activity, negative = inhibition was 17.2% [at 19 µM] in experiment [4], 1.75% [at 19 µM] in experiment [7] and 6% [at 19 µM] in experiment [13]. In addition, the activation is -1.84% [at 19 µM] in experiment [5], 0.483% [at 19 µM] in experiment [8], 0.53% [at 19 µM] in experiment [20] and -0.576% [at 15.8 µM] in [11]. Moreover, the activation (H2AX phosphorylation) in experiment [10] was -1.16% [at 31.6 µM]. Moreover, the activity change, positive = activation in experiment [14] was 3.36% [at 19 µM]. The figures for the activity change, negative = cytotoxic in experiment [19] and in [17] were 1.51% [at 15.8 µM] and 1.44% [at 15.8 µM], respectively. Besides, the cytotoxicity in experiment [16] was -3.35% [at 15.8 µM]. For the same molecule, in experiment [18], the cytotoxicity increase is -14.9% [at 15.8 µM].

For `CCC(C)n1c(=O)[nH]c(C)c(Br)c1=O` (stereo unspecified), the Potency result in experiment [1], in experiment [2], in experiment [3], in experiment [4], in [5] and in experiment [6] was “inactive” in each case. In addition, the Potency entry in experiment [7], in [20], in [9], in experiment [10], in [12] and in experiment [13] was “inactive” each time. The Potency result in [15], in experiment [19], in [16] and in [17] was “inactive” throughout. The outcome in experiment [8] and in experiment [11] was inactive. Moreover, the activity change, positive = activation in [14] is -4.95%.

For `CNNC`, the Potency result in experiment [1], in [2], in experiment [3], in experiment [4], in experiment [5] and in experiment [6] was “inactive” in each case. The Potency result in experiment [7], in experiment [9], in [12], in experiment [13], in experiment [15] and in [19] was “inactive” each time. For the same molecule, the Potency entry in experiment [16], in experiment [17] and in experiment [18] was “inactive” each time. Besides, the result in experiment [8] and in experiment [11] was inactive. Also, the activity change, positive = activation in experiment [14] is 6.11%.

On to `C1CCC(C2CCCCC2)CC1`, for which the Potency entry in experiment [1], in [2], in experiment [3], in [4], in [5] and in [6] was “inactive” throughout. For the same molecule, the Potency result in experiment [7], in experiment [10], in experiment [12], in [13], in experiment [15] and in experiment [16] was “inactive” in each case. Moreover, the Potency entry in [17] and in experiment [18] was “inactive” each time. For the same molecule, the molecule was classed as inactive in experiment [8]. Moreover, in experiment [9], the Potency was 21.9 µM (active). In [14], the activity change, positive = activation is -6.98%.

These data come from PubChem BioAssay (Tox21).
